Structures are written as SMILES. The whole screen tested about 290,000 compounds, of which about 27,000 (9.3%) were called active. This is one part of a sample in which actives are shown more often than they occur. Rule as the data show it: active = inhibition mostly above about 28% (no sharp cut-off); inactive = mostly below about 43%.

This assay can be described thus: A qHTS for Small Molecule Inhibitors of Shiga Toxin. Also: 0% is about no effect. The settings on record: Vero cells, Shiga toxin protein synthesis inhibition reporter; at 38.7 µM, hits give high values.
Consider `COc1cccc(NC(=O)CCc2nnc3ccc(N4CCC(C)CC4)nn23)c1`, for which the inhibition (as a rule, the drop in the measured response relative to a control, in per cent) was 2.02% (inactive). In the case of `COCCCn1c(CCC(=O)O)ccc1-c1ccc(F)cc1` it was 13% (inactive); in that of `COc1ccc(S(=O)(=O)N/N=C\c2ccc(OC)c(COc3ccc(C)cc3[N+](=O)[O-])c2)cc1`, -12.5% (inactive). In the case of `CCc1ccc2nc(N(CCCN(C)C)C(=O)c3ccc4c(c3)OCCO4)sc2c1`, the inhibition is -6.1% (inactive). Regarding `Cc1nn(-c2ccccc2)c(C)c1/C=C/C(=O)OC(C)C(N)=O` (configuration not stated), the inhibition is -6.62% (inactive).

In the case of `CC1(c2ccc3ccccc3c2)NC(=O)N(CC(N)=O)C1=O` (configuration not stated), the inhibition was 17.6% (inactive).

Take `O=C(/C=C/Nc1ccccc1)c1cnc(-c2ccccc2)s1`: the inhibition is -10.9% (inactive). The result for `O=C(N/N=C/c1ccc([N+](=O)[O-])cc1)c1c[nH]c2ccccc12` reads 35.6% (inactive); that for `COc1ccccc1CC(=O)Nc1ccc(S(=O)(=O)N2CCCC2)cc1`, -2.78% (inactive). The result for `Cc1cccc(NC(=O)Nc2ccc3c(c2)OCO3)n1` reads 76.3% (active); that for `CN(C)CCN(Cc1ccccc1)S(=O)(=O)c1csc(C(N)=O)c1`, -1.58% (inactive).

For the compound `CCOc1ccc(C)cc1S(=O)(=O)NC1CCCCCC1`, the inhibition is -4.32% (inactive). In the case of `CCOc1cccc2c1OC1(CCCCC1)N1N=C(c3cccnc3)CC21` (configuration not stated) it was 42.4% (active); in that of `O=C(CSc1nnc(-c2ccccc2O)o1)NC1CCCCC1`, -7.64% (inactive).

With `CN(C)c1ccnc2sc(C(=O)c3ccccc3)c(N)c12`, the inhibition was 25.4% (active). In the case of `Cc1onc(-c2ccccc2Cl)c1C(=O)OCC(=O)c1ccccc1` it was 71.6% (active). The result for `Nc1ccccc1SCc1cc([N+](=O)[O-])cc2c1OCOC2` reads 62% (active).

For `c1ccc2sc(SNC3CCCCC3)nc2c1`, the inhibition is 25.3% (inactive). In the case of `CC1(C)Cc2c(sc(NC(=O)C(=O)N3CCOCC3)c2C#N)CO1`, the inhibition was -10.6% (inactive). In the case of `CN1/C(=C\C(=O)c2oc3ccccc3c2N)C(C)(C)c2ccccc21` it was 14.5% (inactive); in that of `O=C(N/N=C\C1CC=CCC1)c1ccc(Br)o1` (configuration not stated), 67.4% (active). The result for `O=C1CCNCCN1[C@H](CO)Cc1ccccc1` reads -8.58% (inactive); that for `NC(=O)c1c(NC(=O)c2ccccc2)sc2c1CCCC2`, 68.2% (active). In the case of `CC(C)NC(=O)COCc1cc(-c2ccc3c(c2)OCO3)on1` it was 45.3% (active).

In the case of `COc1ccc(-c2cc(C(F)(F)F)nc(SCCC(=O)NCc3ccco3)n2)cc1`, the inhibition was 25.3% (active).

Turning to `COc1ccccc1CNS(=O)(=O)c1ccc(C)cc1`, the inhibition was 11.5% (inactive).

For `Nc1ccc(N=Nc2ccccc2Cl)c(N)n1`, the inhibition was 105% (active). In the case of `S=C(NN=C1CCN(Cc2ccccc2)CC1)NC1CCCCC1` it was 9.13% (inactive); in that of `CC(C)c1cc(C(=O)O)n[nH]1`, 15.7% (inactive). Regarding `COc1cccc(-n2c(SCC(=O)c3c[nH]c4ccccc34)nc3ccccc3c2=O)c1`, the inhibition was -9.99% (inactive). In the case of `CCCCc1cc(=O)oc2c(C)c(OCC(=O)N3CCC(C(N)=O)CC3)ccc12` it was 6.85% (inactive); in that of `CCOc1ccc(/C=N/NC(=O)C(C)Sc2ccccn2)cc1OCC` (configuration not stated), -9.85% (inactive); in that of `COC(=O)c1cc(OCC(=O)NC2CCCc3ccccc32)cc(C(=O)OC)c1` (configuration not stated), -5.73% (inactive). The result for `COCCNc1ccc(-c2n[nH]c(=O)c3ccccc23)cc1[N+](=O)[O-]` reads -2.3% (inactive); that for `CC(C)CNC(=O)C(=O)NCC(c1ccc2c(c1)OCO2)N1CCOCC1` (configuration not stated), -7.49% (inactive); that for `COc1ccc(N(C(=O)c2snc(C(N)=O)c2N)C(C(=O)NC2CCCC2)c2ccco2)cc1OC` (configuration not stated), 10.1% (inactive).

On to `CCN(CC)CCNC(=O)Cn1cnc2sc(C)c(S(=O)(=O)N3CCOCC3)c2c1=O`, for which the inhibition was -2.57% (inactive). The result for `O=C(O)c1ccccc1-c1ccccc1C(=O)Nc1cccc2ccccc12` reads -18.7% (inactive). Take `CC(=O)[C@@]12O[C@@H]1C[C@H]1[C@@H]3CC[C@H]4C[C@@H](O)CC[C@]4(C)[C@H]3CC[C@@]12C`: the inhibition is 33.3% (inactive). In the case of `CN1C(=O)C(CC(=O)Nc2ccccc2)S/C1=N/c1nccs1` (configuration not stated) it was -5.12% (inactive); in that of `CCN(CC(=O)NCc1cccs1)C(=O)c1cccc(S(=O)(=O)Nc2ccccc2OC)c1`, 25.8% (inactive); in that of `CC(C)[C@H](NC(=O)N1c2ccccc2NC(=O)[C@@H]1C(C)C)C(=O)N[C@H](C(=O)O)c1ccccc1`, 3.44% (inactive).

On to `CCc1ccnc(NC(=O)Nc2ccc(OCc3ccccc3)cc2)c1`, for which the inhibition was 17.6% (inactive). The result for `COc1cccc(S(=O)(=O)NCc2ccc(C(=O)NCc3ccccn3)cc2)c1` reads -7.83% (inactive).

As to `CN(Cc1ccccc1Cl)C(=O)C1CCC(=O)N(CCc2cccc(F)c2)C1` (configuration not stated), the inhibition is 2.46% (inactive). With `CCOC(=O)C(C)n1cnc2scc(-c3ccc(C)c(C)c3)c2c1=O` (configuration not stated), the inhibition was 2.19% (inactive). Regarding `O=C(CN1CCN(c2ccccc2F)CC1)c1ccc2c(c1)OCO2`, the inhibition is 53% (active). With `Cc1ccc(S(=O)(=O)Nc2ccc3ncccc3c2)cc1`, the inhibition is -8.08% (inactive). In the case of `CCOC(=O)c1cc(Sc2ccccc2N)cc(C(=O)OCC)n1` it was -2.59% (inactive); in that of `Cc1onc(C(=O)NCc2ccc(F)cc2)c1[N+](=O)[O-]`, 15.4% (inactive); in that of `O=C(NC1CCCC1)C(=O)c1c[nH]c2ccccc12`, 60.6% (active). As to `O=C(Nn1cnc2ccccc2c1=O)c1ccc([N+](=O)[O-])cc1Cl`, the inhibition is -11.9% (inactive).

With `CCN(CC)C(=O)c1sc2nc(-c3ccccc3)ccc2c1N`, the inhibition is 165% (active). The result for `COc1c(Cl)cc(C(=O)Nc2ccc(Cl)cn2)cc1Cl` reads 8.12% (inactive); that for `O=c1[nH]c2ccc(S(=O)(=O)N3CCCC3)cc2[nH]1`, -12.3% (inactive); that for `Cc1nn(C)cc1C(=O)NNC(=S)Nc1ccc(Cl)cc1`, 3.52% (inactive).

As to `COc1ccc(NC(=O)C2CCC(CNS(=O)(=O)c3csc(C(N)=O)c3)CC2)cc1OC` (configuration not stated), the inhibition was -12.8% (inactive). `CCN(c1ccccc1)S(=O)(=O)c1ccc(NC(=O)C(C)(C)C)cc1`: the inhibition is 3.09% (inactive). In the case of `Cc1ccc2cc(C#N)c(SCC(=O)NCC3CCCO3)nc2c1C` (configuration not stated) it was -7.12% (inactive); in that of `CC(C)Sc1ncnc2c1cnn2-c1ccccc1`, 96.6% (active). In the case of `COc1ccc(NC(=O)CCC(=O)Nc2cc(OC)c(NC(=O)c3ccco3)cc2OC)c(OC)c1` it was 2.68% (inactive). As for `CC(=O)c1ccc(OCC(O)CN2CCN(S(=O)(=O)c3cccc(Br)c3)CC2)cc1` (configuration not stated), the inhibition is -10% (inactive). `CCc1ccc(N(CC(=O)NCc2cccnc2)S(=O)(=O)c2ccccc2)cc1`: the inhibition is 9.02% (inactive). The result for `O=C(NCCS(=O)(=O)c1ccc(Br)cc1)c1ccccc1Cl` reads -1.37% (inactive); that for `CCOC(=O)N1CCN(C(=O)c2cn(C)c3ccc(S(=O)(=O)N(CC)CC)cc3c2=O)CC1`, 2.57% (inactive); that for `Cc1cc(C)cc(N(CC(=O)NC2CCCC2)C(=O)CCC(=O)Nc2cc(C)on2)c1`, -3.5% (inactive). With `CCn1cc(S(=O)(=O)c2cccc(C)c2)c(=O)c2cc(F)c(N3CCN(C)CC3)cc21`, the inhibition was 4.57% (inactive). Regarding `CCN1C(=S)N[C@@H](c2cccc(C(F)(F)F)c2)C(C(=O)OC)=C1C`, the inhibition was -10.1% (inactive). Regarding `COc1ccc(CCNC(=S)N2CCN(S(=O)(=O)c3ccc(Cl)cc3)CC2)cc1`, the inhibition was -14.7% (inactive). For `Cc1ccnc(NC(=O)C2CCN(S(=O)(=O)c3c(C)c(C)cc(C)c3C)CC2)c1`, the inhibition is 8.68% (inactive). As to `CCn1c(SCC(=O)Nc2ccc(Br)cc2)nc2sc3c(c2c1=O)CCN(C)C3`, the inhibition is 18.8% (inactive). For the compound `COc1ccccc1NC(=O)CCC(=O)N1CC(C)Oc2ccc(C)cc21` (configuration not stated), the inhibition is -1.25% (inactive).

As for `COCC1CCCN(C(=O)c2ccc3oc(C(C)C)nc3c2)C1` (configuration not stated), the inhibition was 13.8% (inactive).

As for `Cc1cccc(NC(=O)c2ccc(COc3ccccc3[N+](=O)[O-])o2)n1`, the inhibition is 32.9% (inactive).

In the case of `CN(Cc1cnccn1)C(=O)c1cc(COc2cccc(C(F)(F)F)c2)on1`, the inhibition is 60.3% (active).

For `CC(=O)Nc1ccc(S(=O)(=O)Nc2nccc(/C=C/c3ccccc3F)n2)cc1`, the inhibition was 21.8% (inactive).

With `O=c1c(Cl)c(NC2CC2)cnn1-c1ccccc1`, the inhibition was 107% (inactive). The result for `CCN(CC)CCN1C(=O)C(=O)/C(=C(/O)c2cnn(-c3ccccc3)c2C)C1c1cccs1` (configuration not stated) reads 79.5% (active); that for `CC1Cc2cc(/C(O)=C3\C(=O)C(=O)N(Cc4cccnc4)C3c3ccccc3F)ccc2O1` (configuration not stated), -7.46% (inactive); that for `NC(=O)c1ccc(Nc2ccc3nonc3c2[N+](=O)[O-])cc1`, -16.8% (inactive). Take `COc1ccc(-c2nc(CS(=O)CC(=O)NCc3ccccc3)c(C)o2)cc1OC` (configuration not stated): the inhibition was -3.29% (inactive). Consider `O=C(O)c1ccc(S(=O)(=O)N2CCOCC2)o1`, for which the inhibition is -9.6% (inactive).

On to `Cc1cc(-c2nnc(SCC(=O)Nc3ccc(S(N)(=O)=O)cc3)n2N)n[nH]1`, for which the inhibition was -4.71% (inactive). `CCCc1nnc(NC(=O)c2cccs2)s1`: the inhibition was 39% (inactive). As to `CCCCC(=O)Nc1nnc(S(=O)(=O)N(C)Cc2ccco2)s1`, the inhibition was 10.1% (inactive).

In the case of `COc1cccc(CNc2ncc(-c3ccccc3)n2C)c1`, the inhibition is 20.5% (active).

For `CN(C)Cc1c(C(=O)N/N=C/c2ccccc2OCc2ccc(F)cc2)nnn1-c1nonc1N`, the inhibition is -7.12% (inactive). For `COc1ccc(-c2nc3ccccc3n2CCC(C)C)cc1OC`, the inhibition is -2.89% (inactive). Take `COc1ccc(NC(=O)CC2COc3ccccc3O2)c(OC)c1` (configuration not stated): the inhibition was 25% (inactive). Turning to `COc1ccc(S(=O)(=O)NCC(=O)NC2CC2)cc1OC`, the inhibition is -5.35% (inactive).

For the compound `Cc1cccc(C(=O)Nc2ccccc2N2CCN(c3ccc(F)cc3)CC2)c1`, the inhibition was -3.83% (inactive). As for `Cc1cc(-c2n[nH]c(=S)n2/N=C/C(Br)=C/c2ccccc2)n[nH]1`, the inhibition was 91.5% (active). `Cc1cc(C(F)(F)F)nc(SCC(=O)Nc2nccs2)n1`: the inhibition was -9.67% (inactive). Take `O=C(NCC(=O)N1CCN(c2ncc(C(F)(F)F)cc2Cl)CC1)c1ccc(Br)o1`: the inhibition is -3.85% (inactive).

As to `CC(=NCc1ccco1)c1c(C(F)(F)F)[nH]n(-c2nc3ccccc3s2)c1=O`, the inhibition is 122% (active). Turning to `C/C(=N\NC(=S)NC1CCCCC1)c1ccc(C)o1`, the inhibition was 52.7% (active). The result for `Cc1cccc(C)c1OC(=O)CSc1nnc(-c2ccccc2)o1` reads -1.97% (inactive).
